Screening results: PubChem, The Scripps Research Institute Molecular Screening Center
This is a sample that favours compounds with a hit; in the whole collection about 4.5% have one here.
DAX1 inh-1: inhibitors of human orphan nuclear receptor DAX1 (NR0B1); P51843; HEK293 Gal4-DAX1 luciferase reporter, luminescence; inhibition, % at 6.75 µM; 340,000 tested, 0.99% active;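 active = inhibition above the mean over all tested compounds plus 3 SD, cut at about 4.2% in these data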;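 note: inhibition shows as a rise in luminescence from relieved DAX1 repression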
Target sequence (P51843 207-470 limits assumed): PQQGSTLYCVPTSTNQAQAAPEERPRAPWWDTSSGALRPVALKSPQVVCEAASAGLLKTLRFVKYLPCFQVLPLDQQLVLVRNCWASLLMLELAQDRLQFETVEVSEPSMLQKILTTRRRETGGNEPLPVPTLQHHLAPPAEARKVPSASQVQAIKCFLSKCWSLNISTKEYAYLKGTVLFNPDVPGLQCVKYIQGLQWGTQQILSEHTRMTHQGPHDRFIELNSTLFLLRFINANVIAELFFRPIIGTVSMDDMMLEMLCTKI
FXN GAA850 act: activators of GAA850 frataxin (FXN) promoter. HEK293 lucGAA850 FXN promoter luciferase reporter, 24 h; percent of 10 µM SAHA response. activation, % at 6 µM. 360,000 tested, 0.56% active. AID 540364;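 active = activation above the average of all compounds screened plus 3 SD, cutoff fixed separately per campaign, cut at about 7.5% in these data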
hgDAF12 agonist: agonists of H. glycines DAF-12 nuclear receptor | HEK293 GAL4-hgDAF12 UAS-luciferase reporter, agonist luminescence; normalized to butyrate control | activation, % at 6.8 µM | 370,000 tested, 1.8% active | AID 687014;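 active = activation above a cutoff set at the mean of all screened compounds plus 3 SD, cut at about 10% in these data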
ssDAF12 agonist: activates DAF-12 receptor from parasite S. stercoralis. AID 652126. 370,000 tested, 1% active. activation, % at 6.8 µM. HEK293 ssDAF-12/GRIP1 lit1-tk-luc reporter, luminescence; % of 3 µM dafachronic acid response;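 active = activation above the mean over all tested compounds plus 3 SD, cut at about 0.9% in these data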
hcDAF12 agonist: activators of H. contortus DAF-12 nuclear receptor | 370,000 tested, 1.4% active | activation, % at 6.8 µM | HEK293 hcDAF-12 lit1-tk-luc reporter, luminescence; 0% DMSO, 100% Δ7-dafachronic acid;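 active = activation above the mean of all tested compounds plus 3 SD, cut at about 5.5% in these data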
DAX1 inh-2: DAX1 (NR0B1) inhibition, primary screen; inhibition, % at 6.8 µM; HEK293T StAR-luciferase reporter, SF-1/DAX-1 repression relief; 370,000 tested, 1.1% active;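 active = inhibition above the mean over all tested compounds plus 3 SD, cut at about 3.6% in these data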;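 note: higher inhibition means more luminescence from relief of DAX-1 repression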
Numbers stand for hits; n = inactive; x = no result given.

SMILES	DAX1 inh-1	FXN GAA850 act	hgDAF12 agonist	ssDAF12 agonist	hcDAF12 agonist	DAX1 inh-2
CN(C(=O)c1cc(-c2ccccc2)on1)C1CCCCC1	n	n	11	n	n	n
CCNc1nc(NCC)nc(Oc2ccc(OCc3ccccc3)nn2)n1	x	x	n	n	n	n
CC(C)N(C(N)=NC(=O)OCc1ccccc1)C(C)C	x	x	n	n	n	n
O=C(NCc1ccc(Cl)cc1)C1C2C=CC3(CN(Cc4ccccc4)C(=O)C13)O2 (stereo unspecified)	x	x	n	n	n	n
Cc1cccc2c1CCC1CN(Cc3ccccc3)S(=O)(=O)N21 (stereo unspecified)	x	x	n	n	n	x
O=C(Nc1ccc(Cl)cc1F)c1cccc2ccccc12	n	n	n	n	n	n
O=C(CSc1ccccc1)Nc1ccc(N2CCOCC2)c(F)c1	n	n	n	n	n	4.4
O=C(/C=C/c1ccccc1)Nc1cccnc1Cl	n	n	n	1.8	n	n
CC(C)C[C@@H](C(=O)O)N(Cc1cccc(CN([C@@H](CC(C)C)C(=O)O)S(C)(=O)=O)c1)S(C)(=O)=O	n	n	n	n	n	n
Cc1ccc(S(=O)(=O)Nc2cc3c(C(=O)O)c(C)oc3c3ccccc23)c(C)c1	n	n	n	n	n	n
CC1=C(C(=O)N(C)C)CC(CC(=O)NC2CCCCC2)C(=O)N1CCC1=CCCCC1 (stereo unspecified)	n	n	n	n	n	n
O=C(Nc1ccc2c(c1)OCO2)c1ccc(Cl)nc1	n	n	n	n	n	n
Cc1cc(C)nc(NS(=O)(=O)c2ccc(NC(=O)CSc3ncn[nH]3)cc2)n1	5.8	n	n	n	n	n
S=C(Nc1ccccc1Cl)N1CCC(c2ccccc2)C1 (stereo unspecified)	4.6	n	11	n	n	n
Cn1c(=O)c(-c2cc(=O)[nH][nH]2)c(O)c2ccccc21	x	n	n	n	6.2	n
COC(=O)[C@]12C[C@H](CC(=O)NCc3cccs3)C(=O)N(CCC3=CCCCC3)C1=C[C@H](C(C)(C)C)O[C@@H]2C	x	x	n	n	n	n
O=C(N/N=C1\CCc2ccccc21)c1ccncc1	n	n	n	n	n	n
O=C(NC1CCCC1)C(C1CC1)n1c(C2CCCC2)nc2ccccc21 (stereo unspecified)	x	x	n	n	n	n
Cc1ccc(NC(=O)/C=C/c2ccc([N+](=O)[O-])s2)c(C)c1	n	n	n	n	n	n
O=C(NCCc1c[nH]c2ccccc12)c1ccc(Sc2ccccc2Cl)c([N+](=O)[O-])c1	x	x	n	n	n	n
CCC(=O)Nc1ccc2c(c1)C(=O)N(C)[C@@H]1CC[C@@H](CC(=O)NCCN3CCCCC3)O[C@H]1CO2	x	x	n	n	n	n
Cc1ccc(-c2[nH]c3ccccc3c2SCCN)cc1	n	n	n	1.2	6.0	n
COc1cccc(CN2CCN(Cc3cc4ccccc4[nH]3)CC2CCO)c1 (stereo unspecified)	n	n	n	n	n	n
c1ccc(-c2nn3cnnc3c3ccccc23)cc1	n	n	n	n	n	n
CC(=O)c1ccc(Nc2cc(C)nc3c(C)cccc23)cc1	n	n	11.2	n	n	n
SMILES	DAX1 inh-1	FXN GAA850 act	hgDAF12 agonist	ssDAF12 agonist	hcDAF12 agonist	DAX1 inh-2
CC(=O)n1c2c(c3ccccc31)OC(N)=C(C#N)C2c1ccc(C(C)C)cc1 (stereo unspecified)	n	n	n	n	5.6	n
O=C1c2ccccc2C(=O)N1CC(O)CN1CCOCC1 (stereo unspecified)	n	n	n	3.9	n	n
O=[N+]([O-])/C=C/c1cc2ccccc2[nH]1	n	n	n	n	5.8	n
CC(=O)c1cccc(S(=O)(=O)Nc2cccnc2)c1	n	n	n	n	n	n
COc1ccc(-c2nc(-c3ccccc3OC)no2)cc1OC	n	n	n	n	n	n
CC1CCCCC12NC(=O)N(CC(=O)N1CCc3ccccc31)C2=O (stereo unspecified)	n	n	n	n	5.8	n
CCC[C@H]1[C@@H](OC(=O)NCCc2ccccc2)CC[C@@]23CCCN2C(=O)CCC[C@@H]13	x	x	n	n	n	x
Cc1ccc(C(=O)O/N=C(\N)c2cccc([N+](=O)[O-])c2)cc1	n	n	n	n	n	n
CCOc1ccc(CN2CCN(Cc3cc4ccccc4[nH]3)CC2CCO)cc1 (stereo unspecified)	n	n	n	2.0	n	n
COc1ccc(OC)c(C=Nc2ccccc2-c2nc3ccccc3[nH]2)c1	n	n	12	n	n	n
COc1ccc(Oc2ccc(/C=N/NC(=O)c3cccnc3)cc2[N+](=O)[O-])cc1	4.6	n	n	n	n	n
COc1cccc(-c2nnc(SCC(=O)OC(C)C)n2-c2ccc(Cl)cc2)c1	x	x	n	n	n	n
Cc1nc(-c2ccc(NC(=O)C3CC3)cc2)cs1	n	n	n	n	n	n
N=C1C(=O)OCC1c1ccccc1NC(=O)Nc1ccccc1 (stereo unspecified)	7.1	n	n	n	n	n
Cc1cc(C)c2c(N)c(C(=O)N/N=C/c3ccccc3)sc2n1	8.7	n	n	n	n	n
COC(=O)[C@]12C[C@H](CC(=O)NCc3cccc(C(F)(F)F)c3)C(=O)N(Cc3ccc(Cl)cc3Cl)C1=C[C@H](C(C)C)O[C@@H]2C1CC1	x	x	n	n	n	n
O=C(COC(=O)c1ccc(F)cc1F)Nc1cccc(S(=O)(=O)N2CCOCC2)c1	n	n	n	n	n	3.6
C=CCN1C(=O)[C@@H](CC(=O)N2CCCC2)[C@]2(C(=O)OC)CCCCC=C12	x	x	n	n	n	n
Cc1ccc2oc(=O)c(/C=C(\O)c3cccs3)nc2c1	5.6	n	n	n	5.6	n
CC1CCN(C(=O)COc2ccc3ccccc3c2Br)CC1	n	n	n	n	n	4.2
COc1cccc2c(=O)c3ccccc3oc12	4.5	n	n	n	n	n
NC(=O)c1ccccc1NC(=O)/C=C/c1ccc(Cl)cc1	n	n	13	n	n	n
COc1ccc(-c2nnc(-c3ccc(N)cc3)o2)cc1	n	n	11.2	n	n	n
CC(=O)c1nc2ccccc2n1CCc1ccccc1	n	n	n	1.2	n	n
COC(=O)NNC(=O)c1ccccc1OC	n	n	n	n	6.2	n
CC(=O)N1CCCN(S(=O)(=O)c2ccc3c(c2)oc(=O)n3C)CC1	x	x	n	n	n	n
COc1cc(C(=O)O/N=C(\N)c2cccc([N+](=O)[O-])c2)cc(OC)c1OC	5.1	n	n	n	n	n
O=C(NCc1ccccc1)c1ccc(-c2ccccc2F)o1	n	n	n	0.9	n	n
